Drawing on PubChem BioAssay (NCATS), this text covers activation for eleven compounds.

Each structure is given as a SMILES string. Records with an inconclusive call do not appear. Values without a mark were called inactive. Calls come from the whole dose curve; as a rule, active = well fitted activation curve with a large enough effect; inconclusive = small, poorly fitted or top-dose-only effect; inactive = no such curve, though single readings can be large or run the other way.

Sequence of Cellular tumor antigen p53 (Homo sapiens) (P04637 whole entry, looked up): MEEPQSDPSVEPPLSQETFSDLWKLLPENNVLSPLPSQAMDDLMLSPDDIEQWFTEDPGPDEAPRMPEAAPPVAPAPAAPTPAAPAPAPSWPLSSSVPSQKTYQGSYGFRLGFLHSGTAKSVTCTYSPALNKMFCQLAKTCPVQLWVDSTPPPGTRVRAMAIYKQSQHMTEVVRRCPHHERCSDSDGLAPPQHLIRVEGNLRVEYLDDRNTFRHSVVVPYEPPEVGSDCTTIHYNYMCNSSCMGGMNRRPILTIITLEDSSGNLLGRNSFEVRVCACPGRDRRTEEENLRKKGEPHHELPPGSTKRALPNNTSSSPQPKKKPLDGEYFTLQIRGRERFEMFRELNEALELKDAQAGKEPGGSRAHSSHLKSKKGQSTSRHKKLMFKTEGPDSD

The test concerns the target Cellular tumor antigen p53 (Homo sapiens) (UniProt P04637). The test is described as follows: Primary qHTS for small molecule compounds that upregulate eGFP-tagged delta133p53alpha (in N-terminal) cells. (AID 2060322).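 Note: series mostly up to about 56 µM; 0% = DMSO vehicle and 100% = reference activator; nearly all actives have a fitted effect of over 75% in size.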 The note with it: NCI-H358 eGFP-delta133p53alpha fluorescence, 24 h; activation: stronger effect = higher value. The gist of the method: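 NCI-H358 cells pre-induced 24 h with 10 ng/ml doxycycline for eGFP-delta133p53alpha, plated dox-free and exposed 24 h at 37C to titrated compounds. Fixed, Hoechst-stained; gated GFP peak intensity by laser scanning cytometry, normalized to DMSO (0%) and 57.5 uM 5-azacytidine (100%).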
Turning to `CC1(C)O[C@@H]2[C@@H](CO[C@@]3(COS(N)(=O)=O)OC(C)(C)O[C@@H]23)O1`, the activation was -2.51%. The result for `CN1CCN(CCC(=O)N2c3ccccc3Sc3ccc(C(F)(F)F)cc32)CC1` reads 18.6%. The result for `COc1ccc2cc(C=O)ccc2c1` reads -1.69%; that for `CC(C)C(=O)SCCCCCCC(=O)Nc1nc(-c2ccccc2)cs1`, 49.2%; that for `COc1ccc2c(c1)CC[C@H]1[C@@H]2CC[C@]2(C)[C@@H](NCCCCCCN3C(=O)C=CC3=O)CC[C@H]12`, 38.4%.

With `C#C[C@]1(O)CC[C@H]2[C@H]3CCc4cc(OC)ccc4[C@H]3CC[C@@]21C`, the activation is -30%. On to `O=C1C(c2[nH]c3ccccc3c2O)=Nc2ccccc21`, for which the activation is -0.565%. For the compound `CCN(CC)CC(=O)Nc1c(C)cccc1C(=O)OC`, the activation was -9.21%. Consider `C=C1C(=CC=C2CCC[C@]3(C)[C@@H]([C@H](C)CCCC(C)(C)O)CC[C@@H]23)C[C@@H](O)C[C@@H]1O`, for which the activation is -4.26%. As for `CCC(=O)O[C@H]1[C@H](O[C@@H]2[C@@H](C)[C@H](O[C@H]3C[C@@](C)(OC)[C@@H](O)[C@H](C)O3)[C@@H](C)C(=O)O[C@H](CC)[C@@](C)(O)[C@H](O)[C@@H](C)C(=O)[C@H](C)C[C@@]2(C)O)O[C@H](C)C[C@@H]1N(C)C`, the activation was 0.837%.

With `CC=CC[C@@H](C)C(=O)[C@H]1C(=O)N[C@@H](C(C)C)C(=O)N(C)CC(=O)N(C)[C@@H](CC(C)C)C(=O)N[C@@H](C(C)C)C(=O)N(C)[C@@H](CC(C)C)C(=O)N[C@@H](C)C(=O)N[C@H](C)C(=O)N(C)[C@@H](CC(C)C)C(=O)N(C)[C@@H](CC(C)C)C(=O)N(C)[C@@H](C(C)C)C(=O)N1C`, the activation was 34.2%.
